# Measurements from ChEMBL document CHEMBL1961873, “Compounds: GSK PKIS; Assays: Nanosyn kinase panel” (2012).
# Tests used:
# [1] = biological target: Mitogen-activated protein kinase 3 (Homo sapiens) (UniProt P27361); conditions: at 1 µM;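 further: values are mean percent inhibition of MAPK3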
# [2] = biological target: SRSF protein kinase 3 (Homo sapiens) (UniProt Q9UPE1); conditions: at 0.1 µM
# [3] = biological target: SRSF protein kinase 3 (Homo sapiens) (UniProt Q9UPE1); conditions: at 1 µM
# [4] = biological target: Mitogen-activated protein kinase 14 (Homo sapiens) (UniProt Q16539); conditions: at 0.1 µM
# Chain of Mitogen-activated protein kinase 14 (Homo sapiens) (Q16539 whole entry): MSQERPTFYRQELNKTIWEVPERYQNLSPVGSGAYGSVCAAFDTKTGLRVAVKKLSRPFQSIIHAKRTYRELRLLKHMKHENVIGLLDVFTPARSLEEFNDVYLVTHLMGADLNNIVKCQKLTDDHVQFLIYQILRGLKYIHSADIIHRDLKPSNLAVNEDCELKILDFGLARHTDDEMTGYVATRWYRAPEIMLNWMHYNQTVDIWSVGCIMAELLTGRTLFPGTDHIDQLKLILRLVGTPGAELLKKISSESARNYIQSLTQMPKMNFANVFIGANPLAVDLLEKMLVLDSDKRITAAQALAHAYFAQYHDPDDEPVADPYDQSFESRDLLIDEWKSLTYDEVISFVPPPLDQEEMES
# [5] = biological target: Mitogen-activated protein kinase 14 (Homo sapiens) (UniProt Q16539); conditions: at 1 µM
# [6] = biological target: Mitogen-activated protein kinase 11 (Homo sapiens) (UniProt Q15759); conditions: at 0.1 µM
# Chain of Mitogen-activated protein kinase 11 (Homo sapiens) (Q15759 whole entry): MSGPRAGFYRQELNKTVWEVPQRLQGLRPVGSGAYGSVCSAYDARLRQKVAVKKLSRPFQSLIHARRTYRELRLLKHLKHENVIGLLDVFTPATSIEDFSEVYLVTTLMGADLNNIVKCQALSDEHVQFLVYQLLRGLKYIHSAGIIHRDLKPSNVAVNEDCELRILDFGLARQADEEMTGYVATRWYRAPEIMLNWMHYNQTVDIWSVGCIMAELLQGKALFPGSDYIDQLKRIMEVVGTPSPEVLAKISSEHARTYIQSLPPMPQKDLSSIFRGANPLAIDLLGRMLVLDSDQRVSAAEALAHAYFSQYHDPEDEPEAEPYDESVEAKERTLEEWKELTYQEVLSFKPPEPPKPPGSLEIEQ
# [7] = biological target: Mitogen-activated protein kinase 11 (Homo sapiens) (UniProt Q15759); conditions: at 1 µM
# [8] = biological target: T1, Mitogen-activated protein kinase 13 (Homo sapiens) (UniProt O15264); conditions: at 0.1 µM
# T1 sequence (whole entry): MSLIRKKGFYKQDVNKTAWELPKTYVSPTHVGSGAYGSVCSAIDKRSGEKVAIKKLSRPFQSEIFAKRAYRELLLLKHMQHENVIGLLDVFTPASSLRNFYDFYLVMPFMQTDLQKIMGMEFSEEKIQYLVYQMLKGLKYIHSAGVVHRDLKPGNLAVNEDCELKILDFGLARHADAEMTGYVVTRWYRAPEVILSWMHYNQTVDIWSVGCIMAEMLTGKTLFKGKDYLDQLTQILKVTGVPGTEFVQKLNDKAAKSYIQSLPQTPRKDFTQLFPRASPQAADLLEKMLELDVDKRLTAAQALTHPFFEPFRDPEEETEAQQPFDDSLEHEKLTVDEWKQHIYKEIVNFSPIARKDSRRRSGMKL
# [9] = biological target: T1, Mitogen-activated protein kinase 13 (Homo sapiens); conditions: at 1 µM
# [10] = biological target: T2, Mitogen-activated protein kinase 12 (Homo sapiens) (UniProt P53778); conditions: at 0.1 µM
# T2 sequence (whole entry): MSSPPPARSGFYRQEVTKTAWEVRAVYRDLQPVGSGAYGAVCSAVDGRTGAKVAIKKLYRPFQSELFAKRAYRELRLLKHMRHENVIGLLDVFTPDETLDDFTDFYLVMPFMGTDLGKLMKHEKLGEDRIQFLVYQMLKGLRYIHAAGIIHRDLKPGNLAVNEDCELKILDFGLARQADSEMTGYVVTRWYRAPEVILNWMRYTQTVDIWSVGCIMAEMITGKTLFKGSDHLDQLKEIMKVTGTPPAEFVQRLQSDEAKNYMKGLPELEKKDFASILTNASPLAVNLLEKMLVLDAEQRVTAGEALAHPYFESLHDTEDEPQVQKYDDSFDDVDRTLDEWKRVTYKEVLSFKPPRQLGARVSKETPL
# [11] = biological target: T2, Mitogen-activated protein kinase 12 (Homo sapiens); conditions: at 1 µM
# [12] = biological target: SRSF protein kinase 1 (Homo sapiens) (UniProt Q96SB4); conditions: at 0.1 µM
# Chain of SRSF protein kinase 1 (Homo sapiens) (Q96SB4 whole entry, canonical isoform): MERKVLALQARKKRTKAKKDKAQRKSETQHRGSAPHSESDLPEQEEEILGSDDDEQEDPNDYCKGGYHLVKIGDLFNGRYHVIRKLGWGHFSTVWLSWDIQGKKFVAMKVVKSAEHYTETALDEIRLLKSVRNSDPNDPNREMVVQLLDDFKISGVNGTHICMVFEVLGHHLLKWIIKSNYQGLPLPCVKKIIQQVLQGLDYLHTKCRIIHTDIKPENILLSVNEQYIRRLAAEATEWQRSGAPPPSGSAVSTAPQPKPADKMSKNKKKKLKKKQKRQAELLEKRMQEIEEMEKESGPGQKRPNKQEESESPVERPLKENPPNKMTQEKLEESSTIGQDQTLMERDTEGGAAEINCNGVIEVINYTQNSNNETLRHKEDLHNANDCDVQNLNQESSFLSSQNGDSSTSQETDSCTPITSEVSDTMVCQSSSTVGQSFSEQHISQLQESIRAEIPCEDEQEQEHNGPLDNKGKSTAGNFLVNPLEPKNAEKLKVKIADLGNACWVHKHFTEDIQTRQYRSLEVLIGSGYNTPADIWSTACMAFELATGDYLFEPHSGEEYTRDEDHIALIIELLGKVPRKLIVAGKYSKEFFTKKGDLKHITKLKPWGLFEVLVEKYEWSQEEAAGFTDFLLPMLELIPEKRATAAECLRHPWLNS
# [13] = biological target: SRSF protein kinase 1 (Homo sapiens) (UniProt Q96SB4); conditions: at 1 µM
# [14] = biological target: Phosphatidylinositol 4,5-bisphosphate 3-kinase catalytic subunit alpha isoform (Homo sapiens) (UniProt P42336); conditions: at 0.1 µM
# Chain of Phosphatidylinositol 4,5-bisphosphate 3-kinase catalytic subunit alpha isoform (Homo sapiens) (P42336 whole entry, canonical isoform): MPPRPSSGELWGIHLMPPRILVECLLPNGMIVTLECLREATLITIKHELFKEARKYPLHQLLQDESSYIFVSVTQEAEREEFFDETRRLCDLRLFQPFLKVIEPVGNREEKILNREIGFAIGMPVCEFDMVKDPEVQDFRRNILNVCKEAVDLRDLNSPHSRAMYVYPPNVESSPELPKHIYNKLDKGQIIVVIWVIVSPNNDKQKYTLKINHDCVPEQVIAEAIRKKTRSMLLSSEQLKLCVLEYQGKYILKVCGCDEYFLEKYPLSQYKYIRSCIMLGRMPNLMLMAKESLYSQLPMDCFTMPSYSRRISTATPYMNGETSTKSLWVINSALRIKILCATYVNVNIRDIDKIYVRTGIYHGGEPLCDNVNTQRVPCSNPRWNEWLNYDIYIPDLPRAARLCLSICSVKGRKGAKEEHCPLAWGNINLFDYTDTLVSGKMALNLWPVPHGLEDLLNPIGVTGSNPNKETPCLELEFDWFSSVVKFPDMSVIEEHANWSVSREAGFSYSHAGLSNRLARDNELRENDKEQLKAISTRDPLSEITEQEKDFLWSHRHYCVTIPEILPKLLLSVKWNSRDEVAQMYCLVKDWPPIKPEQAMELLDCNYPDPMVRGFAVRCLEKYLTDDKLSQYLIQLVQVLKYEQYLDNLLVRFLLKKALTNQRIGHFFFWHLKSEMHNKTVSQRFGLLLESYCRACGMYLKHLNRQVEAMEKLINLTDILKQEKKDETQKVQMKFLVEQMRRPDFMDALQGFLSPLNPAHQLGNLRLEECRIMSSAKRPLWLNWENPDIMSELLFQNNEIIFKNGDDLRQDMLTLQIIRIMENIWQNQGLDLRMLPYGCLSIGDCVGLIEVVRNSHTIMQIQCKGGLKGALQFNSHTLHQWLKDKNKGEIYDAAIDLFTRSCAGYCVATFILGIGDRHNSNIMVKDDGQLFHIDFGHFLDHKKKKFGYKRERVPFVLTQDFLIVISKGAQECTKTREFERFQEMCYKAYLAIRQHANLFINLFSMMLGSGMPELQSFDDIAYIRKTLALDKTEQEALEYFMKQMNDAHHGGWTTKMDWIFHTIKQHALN
# [15] = biological target: Phosphatidylinositol 4,5-bisphosphate 3-kinase catalytic subunit alpha isoform (Homo sapiens) (UniProt P42336); conditions: at 1 µM
# [16] = biological target: T3, Phosphatidylinositol 4,5-bisphosphate 3-kinase catalytic subunit delta isoform (Homo sapiens) (UniProt O00329); conditions: at 0.1 µM
# T3 sequence (whole entry): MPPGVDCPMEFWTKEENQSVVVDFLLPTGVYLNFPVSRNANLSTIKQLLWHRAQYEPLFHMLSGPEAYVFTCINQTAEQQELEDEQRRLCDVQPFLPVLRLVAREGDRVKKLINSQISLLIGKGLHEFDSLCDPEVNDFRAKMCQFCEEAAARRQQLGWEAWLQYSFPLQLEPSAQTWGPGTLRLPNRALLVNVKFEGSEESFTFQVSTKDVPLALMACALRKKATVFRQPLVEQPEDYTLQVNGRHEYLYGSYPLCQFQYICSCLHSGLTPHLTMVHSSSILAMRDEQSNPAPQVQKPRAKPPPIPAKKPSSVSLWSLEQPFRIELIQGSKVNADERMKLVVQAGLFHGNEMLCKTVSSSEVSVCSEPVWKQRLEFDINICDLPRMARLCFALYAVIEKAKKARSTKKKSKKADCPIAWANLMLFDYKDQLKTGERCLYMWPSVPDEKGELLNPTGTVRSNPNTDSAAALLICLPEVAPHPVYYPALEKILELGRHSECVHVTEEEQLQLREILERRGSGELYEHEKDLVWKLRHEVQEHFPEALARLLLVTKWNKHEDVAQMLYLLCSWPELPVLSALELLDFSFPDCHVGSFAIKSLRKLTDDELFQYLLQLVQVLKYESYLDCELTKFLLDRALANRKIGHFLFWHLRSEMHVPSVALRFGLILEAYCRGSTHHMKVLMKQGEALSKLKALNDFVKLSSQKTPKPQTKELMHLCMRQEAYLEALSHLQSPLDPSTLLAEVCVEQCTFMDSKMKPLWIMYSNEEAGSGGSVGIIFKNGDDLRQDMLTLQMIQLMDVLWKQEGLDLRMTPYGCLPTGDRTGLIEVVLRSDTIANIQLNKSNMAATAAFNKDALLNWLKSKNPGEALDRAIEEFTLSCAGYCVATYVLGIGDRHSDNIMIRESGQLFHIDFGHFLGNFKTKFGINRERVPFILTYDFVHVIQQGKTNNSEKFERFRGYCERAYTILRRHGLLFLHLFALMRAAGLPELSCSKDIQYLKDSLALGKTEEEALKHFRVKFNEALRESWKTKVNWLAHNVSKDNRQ
# [17] = biological target: T3, Phosphatidylinositol 4,5-bisphosphate 3-kinase catalytic subunit delta isoform (Homo sapiens); conditions: at 1 µM
# [18] = biological target: Phosphatidylinositol 4-kinase beta (Homo sapiens) (UniProt Q9UBF8); conditions: at 0.1 µM
# Chain of Phosphatidylinositol 4-kinase beta (Homo sapiens) (Q9UBF8 2-816 limits assumed): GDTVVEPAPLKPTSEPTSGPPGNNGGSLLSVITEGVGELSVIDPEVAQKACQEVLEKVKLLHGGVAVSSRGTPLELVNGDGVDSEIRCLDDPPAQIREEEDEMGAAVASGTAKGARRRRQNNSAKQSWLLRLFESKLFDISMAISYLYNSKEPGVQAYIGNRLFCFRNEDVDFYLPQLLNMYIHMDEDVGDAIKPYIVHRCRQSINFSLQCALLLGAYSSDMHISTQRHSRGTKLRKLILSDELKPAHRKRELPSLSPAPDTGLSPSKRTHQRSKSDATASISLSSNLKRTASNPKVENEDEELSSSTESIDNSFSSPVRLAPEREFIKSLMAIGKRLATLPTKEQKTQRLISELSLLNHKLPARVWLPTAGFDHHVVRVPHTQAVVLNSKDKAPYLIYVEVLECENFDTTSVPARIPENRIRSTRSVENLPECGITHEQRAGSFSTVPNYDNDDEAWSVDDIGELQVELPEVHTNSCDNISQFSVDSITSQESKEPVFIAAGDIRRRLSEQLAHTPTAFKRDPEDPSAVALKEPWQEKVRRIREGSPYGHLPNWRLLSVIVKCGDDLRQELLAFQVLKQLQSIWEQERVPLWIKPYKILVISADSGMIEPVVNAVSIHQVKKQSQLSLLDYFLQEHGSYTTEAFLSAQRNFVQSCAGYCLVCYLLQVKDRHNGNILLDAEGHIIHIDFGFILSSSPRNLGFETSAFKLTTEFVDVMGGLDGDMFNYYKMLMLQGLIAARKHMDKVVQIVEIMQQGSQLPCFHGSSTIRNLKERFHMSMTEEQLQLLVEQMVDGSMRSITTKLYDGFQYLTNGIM
# [19] = biological target: Phosphatidylinositol 4-kinase beta (Homo sapiens) (UniProt Q9UBF8); conditions: at 1 µM
# [20] = biological target: Sphingosine kinase 1 (Homo sapiens) (UniProt Q9NYA1); conditions: at 0.1 µM;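 further: mean percent inhibition of SPHK1 activity, measured within the GSK PKIS screening panel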
# Chain of Sphingosine kinase 1 (Homo sapiens) (Q9NYA1 whole entry): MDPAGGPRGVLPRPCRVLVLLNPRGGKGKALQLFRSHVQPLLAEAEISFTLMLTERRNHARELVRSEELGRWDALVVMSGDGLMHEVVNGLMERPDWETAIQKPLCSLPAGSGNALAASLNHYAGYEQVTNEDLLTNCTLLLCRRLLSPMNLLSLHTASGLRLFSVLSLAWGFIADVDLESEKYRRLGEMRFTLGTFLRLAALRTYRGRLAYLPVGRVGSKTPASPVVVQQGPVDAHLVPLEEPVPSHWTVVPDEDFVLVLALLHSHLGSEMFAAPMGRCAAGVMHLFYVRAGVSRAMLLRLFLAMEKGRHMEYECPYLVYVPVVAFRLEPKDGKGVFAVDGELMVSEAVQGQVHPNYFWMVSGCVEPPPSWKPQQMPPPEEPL
# Chain of Mitogen-activated protein kinase 3 (Homo sapiens) (P27361 whole entry): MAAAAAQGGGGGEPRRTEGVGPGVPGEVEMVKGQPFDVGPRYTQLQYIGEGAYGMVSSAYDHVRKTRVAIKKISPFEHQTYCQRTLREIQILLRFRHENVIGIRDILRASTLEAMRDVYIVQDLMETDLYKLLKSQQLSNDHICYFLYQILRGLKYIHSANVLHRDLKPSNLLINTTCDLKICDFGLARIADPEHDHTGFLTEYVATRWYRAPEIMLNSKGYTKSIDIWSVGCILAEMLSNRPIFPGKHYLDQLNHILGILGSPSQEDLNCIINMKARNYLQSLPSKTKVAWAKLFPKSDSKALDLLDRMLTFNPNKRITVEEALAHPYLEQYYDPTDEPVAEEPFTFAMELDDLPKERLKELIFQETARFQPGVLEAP
# Chain of SRSF protein kinase 3 (Homo sapiens) (Q9UPE1 whole entry): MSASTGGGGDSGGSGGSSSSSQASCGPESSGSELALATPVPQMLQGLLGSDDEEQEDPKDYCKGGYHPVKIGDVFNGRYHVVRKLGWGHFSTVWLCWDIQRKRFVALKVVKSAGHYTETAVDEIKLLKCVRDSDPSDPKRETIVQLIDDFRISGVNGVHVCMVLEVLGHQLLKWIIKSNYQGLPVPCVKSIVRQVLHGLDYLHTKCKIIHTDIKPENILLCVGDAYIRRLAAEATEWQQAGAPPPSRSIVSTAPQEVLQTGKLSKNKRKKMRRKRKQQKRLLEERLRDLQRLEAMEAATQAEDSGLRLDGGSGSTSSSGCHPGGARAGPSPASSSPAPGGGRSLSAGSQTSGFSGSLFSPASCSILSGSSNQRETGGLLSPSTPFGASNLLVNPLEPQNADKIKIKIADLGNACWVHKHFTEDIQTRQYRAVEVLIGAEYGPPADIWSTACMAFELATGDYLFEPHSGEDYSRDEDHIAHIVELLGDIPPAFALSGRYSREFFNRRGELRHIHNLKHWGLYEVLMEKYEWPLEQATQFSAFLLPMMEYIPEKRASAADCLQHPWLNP
SMILES,inhibition [1] [%],inhibition [2] [%],inhibition [3] [%],inhibition [4] [%],inhibition [5] [%],inhibition [6] [%],inhibition [7] [%],inhibition [8] [%],inhibition [9] [%],inhibition [10] [%],inhibition [11] [%],inhibition [12] [%],inhibition [13] [%],inhibition [14] [%],inhibition [15] [%],inhibition [16] [%],inhibition [17] [%],inhibition [18] [%],inhibition [19] [%],inhibition [20] [%]
O=C1Nc2ccccc2/C1=C/Nc1ccc2[nH]c(=O)[nH]c2c1,3.88,-2.26,-0.78,11.6,11.5,5.12,9.63,3.8,4.97,0.57,3.5,-1.11,-0.39,4.42,4.19,1.87,2.83,-0.1,2.4,11.5
O=C(Nc1ccc(Oc2ccc3[nH]c(NC(=O)c4ccco4)nc3c2)cc1)Nc1cc(C(F)(F)F)ccc1F,2.24,2.34,39.6,4.66,39.4,4.14,31.7,1.18,1.53,-4.43,3.11,-0.3,5.87,-0.31,0.01,0.36,2.96,1.45,1.53,0.3
Cc1nc(-c2ccccc2)n2nc(NCCCN3CCOCC3)ncc12,1.02,-0.13,-0.34,3.9,3.71,1.59,2.11,1.83,1.77,1.57,2.42,-2.28,-2.05,1.91,1.2,-0.22,0.85,4.37,0.1,0.59
NS(=O)(=O)c1cccc(Nc2cc(-c3ccc(F)cc3)n[nH]2)c1,3.77,-0.26,3.28,1.56,7.1,1.06,5.29,2.2,2.89,-0.78,1.49,-1.05,3.13,1.31,3.66,-0.13,0.5,2.18,0.88,0.58
COc1ccc2ncnc(Nc3ccc(OCc4ccccc4)cc3)c2c1,4.61,-1.92,0.73,5.87,10.2,2.79,7.38,0.25,1.34,-0.24,1.88,-1.2,-0.4,2.14,1.05,1.99,2.84,1.57,1.15,-0.95
COc1cc2ncnc(Nc3ccc4c(cnn4Cc4ccccc4)c3)c2cc1OC,3.12,-1.9,-0.51,4.33,3.94,1.39,1.39,3.21,2.74,2.87,3.71,-4.03,-2.33,1.81,2.38,0.53,1.87,1.81,4.03,0.61
CN(C)CCCn1c(-c2nonc2N)nc2cnccc21,2.88,-1.86,-1.05,5.93,12.9,3.87,8.3,1.23,4.99,3.33,3.42,-2.65,-4.44,2.84,5.05,1.95,4.09,0.95,3.34,2.52
Cc1ccc2c(-c3ccnc(Nc4ccc5c(c4)OCCO5)n3)c(-c3ccc(C(F)(F)F)cc3)nn2n1,3.87,-2.01,-1.1,3.33,23.2,1.91,5.75,0.71,-1.27,0.73,0.43,-1.35,-3.21,-1.09,-0.65,0.68,0.76,6.55,-2.49,0
N#Cc1cccc(Nc2nccc(-c3cnn4ncccc34)n2)c1,35.8,0.24,3.11,3.74,14.6,3.01,14,12.9,47.1,4.57,26.4,0.8,23,6.65,23.3,3.45,21.2,-5.91,14.8,-0.07
CS(=O)(=O)CCNCc1nc(-c2ccc3ncnc(Nc4ccc(OCc5cccc(C(F)(F)F)c5)cc4)c3c2)cs1,1.69,0.88,-1.85,4.2,3.19,2.78,1.51,1.27,2.16,0.83,2.12,-2.46,-3.03,1.85,-0.47,0.76,3.63,-0.59,0.33,-1.19
COc1cc2ncn(-c3cc(OCc4ccccc4S(C)(=O)=O)c(C#N)s3)c2cc1OC,4.78,0.72,1.49,4.48,8.47,2.79,6.97,1.05,3.85,0.36,2.63,-1.91,-1.66,3.16,3.95,2.67,3.41,-5.13,-1.46,0.08
NS(=O)(=O)c1ccc(-c2cc3ccncc3cc2OCc2ccccc2)cc1,3.1,-2.09,3.53,7.07,8.35,2.71,6.57,5.51,3.8,-0.17,2.36,-1.87,0.04,3.71,4.7,1.97,2.98,3.31,0.15,1.82
CS(=O)(=O)Nc1cccc(-c2ccc3c(NC(=O)C4CC4)n[nH]c3c2)c1,1.38,-2.12,-0.78,-1.33,6.14,2.35,10.1,-1.65,1.02,1.49,0.75,-2.53,-4.93,-0.25,-0.59,1.13,4.97,-1.63,4.39,0.08
NS(=O)(=O)c1cccc(-c2cc3ccncc3cc2OCc2ccccc2)c1,4.26,-0.37,-1.61,2.47,8.87,3.17,5.6,-1.11,5.95,0.96,3.69,-1.98,-2.89,4.56,6.5,2.08,5.47,-1.89,-5.37,0.1
